DT40 TDP1 no CPT: qHTS for Inhibitors of human tyrosyl-DNA phosphodiesterase 1 (TDP1): qHTS in cells in absence of CPT | DT40 Tdp1-/- hTDP1 cells, no CPT, ATP luminescence, 48 h | Potency, µM (series often up to 46.2 µM), hits mostly inhibitors | 420,000 tested, 15% active; note: nearly all actives have a fitted effect of over 55% in size
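Readout: luminescence from CellTiter-Glo after 30 min in the dark at RT. Cells: DT40 Tdp1-/- with stable hTDP1, 400/well. Exposure: compounds alone, ≥48 hr, 37 °C.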
TDP1 inh: qHTS Assay for Inhibitors of Tyrosyl-DNA Phosphodiesterase (TDP1); Tyrosyl-DNA phosphodiesterase 1 (Homo sapiens), Q9NUW8; recombinant TDP1, AlphaScreen DNA substrate cleavage; Potency, µM (series often up to 130 µM), actives largely listed as inhibitors; 350,000 tested, 0.28% active; AID 485290, 2010; note: nearly all actives have a fitted effect of over 40% in size
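Recombinant human Tdp1 (E. coli-expressed, 1 nM final) preincubated with compounds 15 min at room temperature, then 5'-biotin/3'-phosphotyrosine-FITC DNA substrate (15 nM final) added for 5 min. AlphaScreen beads (10 ug/ml final) added 10 min; cleavage lowers signal.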
TDP1 cell CPT: qHTS for Inhibitors of human tyrosyl-DNA phosphodiesterase 1 (TDP1): qHTS in cells in presence of CPT | chicken DT40 Tdp1-/-;hTDP1 cells + 20 nM CPT, ATP luminescence, 48 h | Potency, µM (highest dose often 46.2 µM), actives largely listed as inhibitors | 420,000 tested, 12% active; note: nearly all actives have a fitted effect of over 55% in size
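Cell growth measured by CellTiter-Glo luminescence after a minimum 48 h, 37 C compound exposure with 20 nM CPT in Tdp1-knockout DT40 cells stably expressing hTDP1, seeded 400/well; qHTS titration format.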
GCN5L2 inh: qHTS Assay for Inhibitors of GCN5L2 | 390,000 tested, 0.21% active | Potency, µM (titrated, usually from 58.9 µM), usual class: inhibitors | GCN5L2 HAT assay, ThioGlo1 CoA-SH fluorescence | Histone acetyltransferase KAT2A (Homo sapiens), Q92830 | AID 504327, 2011
Target sequence (Q92830 whole entry, looked up): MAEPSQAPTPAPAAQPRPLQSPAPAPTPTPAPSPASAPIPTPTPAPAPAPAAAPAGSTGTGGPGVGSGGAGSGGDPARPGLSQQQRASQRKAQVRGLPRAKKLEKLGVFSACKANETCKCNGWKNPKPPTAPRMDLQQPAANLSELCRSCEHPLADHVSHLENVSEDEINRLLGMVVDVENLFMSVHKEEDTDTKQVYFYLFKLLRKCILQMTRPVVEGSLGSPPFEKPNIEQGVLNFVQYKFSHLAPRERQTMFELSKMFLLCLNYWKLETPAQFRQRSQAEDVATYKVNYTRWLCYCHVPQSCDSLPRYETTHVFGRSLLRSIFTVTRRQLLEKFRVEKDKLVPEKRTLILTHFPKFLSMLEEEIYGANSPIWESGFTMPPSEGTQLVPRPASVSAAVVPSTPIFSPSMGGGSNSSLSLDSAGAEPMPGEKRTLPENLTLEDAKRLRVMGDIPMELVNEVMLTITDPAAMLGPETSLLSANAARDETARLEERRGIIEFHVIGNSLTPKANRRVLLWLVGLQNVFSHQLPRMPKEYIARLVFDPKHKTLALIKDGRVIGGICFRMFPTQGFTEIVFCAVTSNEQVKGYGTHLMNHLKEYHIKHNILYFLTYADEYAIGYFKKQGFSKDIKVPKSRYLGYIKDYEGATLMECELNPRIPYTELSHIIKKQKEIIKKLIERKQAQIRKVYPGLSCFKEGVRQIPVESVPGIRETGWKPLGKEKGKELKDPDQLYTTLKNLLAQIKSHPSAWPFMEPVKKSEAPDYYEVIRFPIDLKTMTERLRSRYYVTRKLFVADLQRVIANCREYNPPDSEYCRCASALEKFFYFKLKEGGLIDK
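ThioGlo1-coupled HAT assay: 20nM GCN5L2, 70uM acetyl-CoA, 75uM H3(1-25) peptide, pH 7.5. Fluorescence read at 340/540nm at start and after 20 min at room temperature.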
VDR inhibitor: Inhibitors of the vitamin D receptor (VDR): qHTS. Potency, µM, hits mostly inhibitors. 400,000 tested, 0.93% active. VDR-SRC2-3 peptide fluorescence polarization, 2 h. Vitamin D3 receptor (Homo sapiens), P11473
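VDR–SRC2-3 interaction, FP format. Cmpds 23 nl via pintool, brief spin, 2 h ambient incubation.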
PLK1 PBD block: qHTS for Inhibitors of PLK1-PDB (polo-like kinase 1 - polo-box domain): Primary Screen; Serine/threonine-protein kinase PLK1 (Homo sapiens), P53350; Plk1 PBD binding of FITC phosphopeptide, fluorescence polarization; Potency, µM, usual class: inhibitors; 360,000 tested, 2.8% active; note: series mostly up to about 57 µM; nearly all actives have a fitted effect of over 65% in size
A number is an active result; [ ] = remark or other dose. In the library only some 18% were active in any assay of this set; here they are far more common. Calls come from the whole dose curve; as a rule, active = well fitted curve in the direction sought with a large enough effect; inconclusive = small, poorly fitted or top-dose-only effect, or another doubt; inactive = no such curve, though single readings can be large; an effect the other way counts as inactive or inconclusive.

`Cc1cc(C)cc(OCC(=O)Nc2ccccc2N2CCCCC2)c1` gave DT40 TDP1 no CPT inconclusive, TDP1 inh inactive, TDP1 cell CPT inconclusive, GCN5L2 inh inactive, VDR inhibitor inactive and PLK1 PBD block inactive.
CCOc1ccc(N=C2Sc3nc4ccc(C)cc4cc3CN2CCOC)cc1 was read as DT40 TDP1 no CPT inconclusive, TDP1 inh inactive, TDP1 cell CPT inconclusive, GCN5L2 inh inactive, VDR inhibitor inactive and PLK1 PBD block inactive.
`O=C(COc1ccccc1)Nc1ccc(Cl)c(-c2nc3ncccc3o2)c1` gave DT40 TDP1 no CPT inactive, TDP1 cell CPT inactive, GCN5L2 inh inactive, VDR inhibitor inactive and PLK1 PBD block inactive.
Screening CCC(C(=O)NC1CCC(C)CC1)n1nc(C)c2sc3ccccc3c2c1=O (stereo not given) returned DT40 TDP1 no CPT 14.6µM, TDP1 inh inactive, TDP1 cell CPT 14.6µM, GCN5L2 inh inactive and VDR inhibitor inactive.
`COc1ccccc1CCNC(=O)CNC(=O)Cc1cccc2ccccc12` gave DT40 TDP1 no CPT inconclusive, TDP1 inh inactive, TDP1 cell CPT inconclusive, GCN5L2 inh inactive, VDR inhibitor inactive and PLK1 PBD block inactive.
For CC(=O)N1CCc2cc(S(=O)(=O)NC(CC(C)C)C(=O)NCc3ccccc3Cl)ccc21 (stereo not given) the results were DT40 TDP1 no CPT inactive, TDP1 inh inactive, TDP1 cell CPT inactive, GCN5L2 inh inactive and VDR inhibitor inactive.
`Cc1cc2cc(CCNC(=O)c3ccc(S(=O)(=O)N4CCOCC4)cc3)c(=O)[nH]c2cc1C` gave DT40 TDP1 no CPT 18.4µM, TDP1 inh inactive, TDP1 cell CPT 16.4µM, GCN5L2 inh inconclusive, VDR inhibitor inactive and PLK1 PBD block inactive.
N#Cc1c(-c2cccs2)nc(SCC(=O)c2cccs2)[nH]c1=O was read as DT40 TDP1 no CPT inactive, TDP1 inh inactive, TDP1 cell CPT inactive, GCN5L2 inh inactive, VDR inhibitor inactive and PLK1 PBD block inactive.
For COCCCNC(=O)c1ccc2c(c1)ncn2-c1ccc(C)cc1C the results were DT40 TDP1 no CPT inactive, TDP1 cell CPT inconclusive, GCN5L2 inh inactive, VDR inhibitor inactive and PLK1 PBD block inactive.
CC1=NN(C(=O)Cc2ccccc2)C(O)(c2ccccc2)C1 (stereo not given) was read as DT40 TDP1 no CPT 4.11µM, TDP1 inh inactive, TDP1 cell CPT 2.91µM, GCN5L2 inh inactive, VDR inhibitor inactive and PLK1 PBD block inactive.
For Cc1ccc(-c2nc3sc(CCNS(=O)(=O)c4cc(F)ccc4F)c(C)n3n2)cc1 the results were DT40 TDP1 no CPT 21µM, TDP1 inh inactive, TDP1 cell CPT inconclusive, GCN5L2 inh inactive and VDR inhibitor inactive.
c1csc(CNc2ncnc3cc(-c4ccc5c(c4)OCO5)ccc23)c1 was read as TDP1 inh inactive.
Cc1ccccc1N1CCN(c2ccccc2NC(=O)/C=C\C(=O)O)CC1 was read as DT40 TDP1 no CPT inconclusive, TDP1 cell CPT 16µM, VDR inhibitor inactive and PLK1 PBD block inactive.
CC=O was read as TDP1 inh inactive.
COc1ccccc1NC(=O)CSc1ncc2c(n1)-c1cc(Cl)ccc1N(Cc1ccccc1)S2(=O)=O was read as DT40 TDP1 no CPT inconclusive, TDP1 inh inactive, TDP1 cell CPT inconclusive, GCN5L2 inh inactive and VDR inhibitor inactive.
`COc1ccc(S(=O)(=O)N2CCC(C)CC2)cc1OC` gave DT40 TDP1 no CPT inactive, TDP1 cell CPT inactive, GCN5L2 inh inactive, VDR inhibitor inactive and PLK1 PBD block inactive.
CCN(C(=O)CSc1nc(C)nc2sc3c(c12)CCC3)C1CCS(=O)(=O)C1 (stereo not given) was read as DT40 TDP1 no CPT 20.6µM, TDP1 inh inactive, TDP1 cell CPT inconclusive, GCN5L2 inh inactive, VDR inhibitor inactive and PLK1 PBD block inactive.
Screening CC1CCc2c(sc(NC(=O)Cc3ccccc3)c2C(=O)Nc2ccc(Cl)cc2)C1 (stereo not given) returned DT40 TDP1 no CPT inconclusive, TDP1 inh inactive[12.3 µM], TDP1 cell CPT 15µM, GCN5L2 inh inactive and VDR inhibitor inactive.
`Fc1ccccc1N1CCN(c2ncnc3onc(-c4cccc(Cl)c4)c23)CC1` gave DT40 TDP1 no CPT inconclusive, TDP1 inh inactive, TDP1 cell CPT inconclusive, GCN5L2 inh inactive and VDR inhibitor inactive.
CCN1CCN(Cc2ccc(NC(=O)Nc3ccc(OC)cc3)cc2)CC1 was read as DT40 TDP1 no CPT inactive, TDP1 inh inactive, TDP1 cell CPT inactive, GCN5L2 inh inactive, VDR inhibitor inactive and PLK1 PBD block inactive.
For Cc1ccc(S(=O)(=O)Nc2cccc(-c3ccc(N4CCCCCC4)nn3)c2)c(C)c1 the results were DT40 TDP1 no CPT inconclusive, TDP1 inh inactive, TDP1 cell CPT inconclusive, GCN5L2 inh inactive, VDR inhibitor inconclusive and PLK1 PBD block 27µM.
CC(=O)OC1C[C@]2(C)[C@@H](CC(O)C3[C@]4(C)CCC(O)C(C)[C@@H]4CC[C@]32C)/C1=C(/CCC=C(C)C)C(=O)O (stereo not given in full) was read as DT40 TDP1 no CPT inactive, TDP1 inh inactive, TDP1 cell CPT inactive, GCN5L2 inh inactive and VDR inhibitor inactive.
`Cc1ccc(-n2nc3c(=O)n(C(C)C(=O)NCc4ccc(OC(C)C)cc4)nc(C)c3c2C)cc1` (stereo not given) gave DT40 TDP1 no CPT 13µM, TDP1 inh inactive, TDP1 cell CPT 16µM, GCN5L2 inh inactive and VDR inhibitor inactive.
Screening CN(C)S(=O)(=O)c1ccc(NC(=O)c2cc(-c3cccs3)nc3ccccc23)cc1 returned DT40 TDP1 no CPT 14.6µM, TDP1 inh inactive, TDP1 cell CPT inconclusive, GCN5L2 inh inactive, VDR inhibitor inactive and PLK1 PBD block inactive.
`COc1ccc(C2=NN(C(=O)CSc3nc4ccccc4s3)C(c3ccc(OC)cc3)C2)cc1` (stereo not given) gave DT40 TDP1 no CPT 12µM, TDP1 inh inactive, TDP1 cell CPT 13µM, GCN5L2 inh inactive, VDR inhibitor inactive and PLK1 PBD block inactive.
CS(=O)(=O)Nc1ccc(C2=NN(C(=O)c3ccco3)C(c3ccccc3F)C2)cc1 (stereo not given) was read as DT40 TDP1 no CPT 18µM, TDP1 inh inactive, TDP1 cell CPT inconclusive, GCN5L2 inh inactive, VDR inhibitor inactive and PLK1 PBD block inactive.
Screening CCCSc1ncc(Cl)c(C(=O)Nc2ccc(S(=O)(=O)N3CCCCC3C)cc2)n1 (stereo not given) returned DT40 TDP1 no CPT 8.2µM, TDP1 inh inactive, TDP1 cell CPT inconclusive, GCN5L2 inh inactive and VDR inhibitor inactive.
Screening CCOC(=O)C1CCN(c2c(NCCCN(CC)c3ccccc3)c(=O)c2=O)CC1 returned DT40 TDP1 no CPT inactive, TDP1 inh inactive, TDP1 cell CPT inactive, GCN5L2 inh inactive, VDR inhibitor inactive and PLK1 PBD block inactive.
